The campaign covered roughly 53,000 sequences. About 3,700 (7%) were called active. This is one part of a sample in which actives are shown more often than they occur. Unmarked numbers belong to inactive results.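 How the source made its calls: active means gene knockdowns whose robust z-score for IL-1 alpha signal is at least 2 or at most -2, so actives lie on both sides; inactive means the rest.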

The assay is described as follows: Components of the Cytosolic LPS Sensing Pathway: Gene Identification via Genome-wide siRNA Screen.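 Further: robust z of the log signal after scaling to non-targeting control siRNA wells of the plate.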 The following applies: RAW264.7 macrophages, IL-1a HTRF, actives lie on both sides, screened at 100 nM (by protocol), cells primed 5 h with Pam3CSK4 first. Put shortly: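 RAW264.7; siRNA 100 nM final, RNAiMAX, 48h 37 degrees C; Pam3CSK4 5 h; LipidA + TransIT-TKO 24 h; IL-1a HTRF; CellTiter-Glo viability; robust z vs negative-control median.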
(In TR-FRET formats the signal depends on donor and acceptor labels being close together.)
In the case of GGGCUGUGAACACAAGUGUTT against Megf6, the z-score is 2.02 (active). For “GGAGUGUAUGCAGAAGUUUTT against Dnajc24” the value was 1.49; for GGAGUAGCUGUACUCAACATT against Olfr790, -0.246; for GGCAAGUCUGUGUGCAGAUTT against Olfr267, 0.579. Then CCAUUGAUAUUAAAUCGCUTT against Pik3cg, with -0.244; and GGCACUUAAGGAAAUUGGGTT against Bloc1s1, with -2.02 (active). Then UUCCAUUCAUAUGUCUUGATT against Tas2r109, with 0.00348. As for GCAAACGACUGUGACAAAATT against Ly6m, the z-score is -0.0028. For GGGCUAAAUUAAGCUUCUATT against Sowahd, the z-score was -0.707. Then GGUUAAAUGCCCGCCAACATT against Eif2ak4, with -0.876; and GCCACAACAACUUGAGCAGTT against Amigo1, with 2.36 (active).

Turning to GGAUUCAGAAGGCCUCAGUTT against Olfr399, the z-score was 0.132. Then GGGACAUUUCCAUCCUUUUTT against Prdx6b, with -1.28; and GCUAUAUAAUGCUUAUGUGTT against Tpr, with -0.501; and GCAGAAGUCUCGUAUCCAGTT against Arl6ip4, with 0.337. As for GGCUACAAAUCCAACUAUCTT against Ppp1r32, the z-score is 0.181. For GGCUGUACCAAUCUGACACTT against Pvalb, the z-score is 0.318. Then GCAGAAGGUACUACUAUCGTT against Rcsd1, with 0.669.

Regarding GCGACCAGGACCGCGUCAATT against Sox3, the z-score was -1.07.

On to GGUGUGAAGGAGAAGUUCATT against Atp6v1a, for which the z-score is 2.01 (active). Then GGUCCAGAUAGACAUCCUGTT against Ralb, with 0.169. For GGGAAUUUACUGCAGGAUATT against Itln1 the value was 2.72 (active); for CCAGUAUGAGAACUACGAUTT against Loxl1, -0.345; for GGCAUCACACAGGAGAAAATT against Ppp1r16b, -0.391.

Take GGAUUCGGACUUCAUAAUCTT against Dpp10: the z-score is 0.256. For UCUCAUUGCAAUUCUGGGATT against Olfr675 the value was 0.566; for GGAGCACAAUUCAAAUUCATT against Zbtb6, 2.06 (active). For GCCGGCCAGAAUAUACAUUTT against Fndc10 the value was 0.415. Consider CGUGUGUGUCAUGUUACGGTT against Dusp2, for which the z-score was -0.901. For GCUUUCAUUAAGUCAGAUCTT against Flvcr2 the value was 1.16; for CCAGGAGUCGAGUGAUGGUTT against Rtl1, 0.886. For GGGAGAUGAUUAGUUCAUUTT against Mad1l1 the value was 0.654.

As for GGACCUAGAGGACUAUAAATT against P3h2, the z-score is 0.894. Then GAUUUUUCAAAUCUUUGGCTT against Plac8, with -1.52; and GCCUGUCUGCCUUUGCUUCTT against H4c9, with 2.47 (active). As for GCUCGGUAGGUAUUUUCUGTT against Tmem164, the z-score is -0.13.

Consider GGAUAAACCCUACGUUCUATT against Slc44a4, for which the z-score is 0.658. For GGAUAAACGGACAGGCCCATT against Socs2 the value was 0.282; for GGAUCAUCAACCAUCUAAUTT against Srsf7, -1.11. For CGAAGAUAUUACUAUUCUGTT against Lama2 the value was 1.65; for CGUUAACUCUCGGACGAUCTT against Fitm1, 0.576; for CGAGAUCGAGUACUCAACUTT against Vps39, -2.96 (active). Then GGGAUAGGGUUCAAUUAGGTT against Bcl2l13, with 0.231; and GGAUGUUGAUUUUCAUGGUTT against Grpel2, with 1.13; and GGUCCUUAUCGCUUGGAUGTT against Vwa8, with -0.202. Regarding GGAGAAGAUGUGGAGACAUTT against Edf1, the z-score is -1.3. Then GGAUCUGUAUUGUAAACAATT against Pcmtd2, with 0.463; and GGGAAGAUGUGGAUGUCAUTT against Oprk1, with -1.05; and GGAAAAGAAGACAUUUCUCTT against Osbpl8, with -0.565. Then GGAUCCAUGCUGUCAGUGGTT against Sftpa1, with 2.17 (active); and GCACAGUACCAUAACGGCUTT against Nampt, with -2.06 (active).

On to GGGUGACCUAAAGAAUUAATT against Ybx3, for which the z-score is 0.849. Then GCCAUGGGUCUCAGAAAGATT against Zxda, with -0.247; and GGUGAUGAUGAUGUCUUUGTT against B3gnt7, with 1.93. For GGGAGUUUCCAGAUGUUUUTT against Gclm the value was 0.0729; for CGACAGAGGAAGGUAUUGGTT against Gcsh, -2.95 (active); for GGAGGAUGACAAAAUCUAUTT against Rnf113a2, 1.25. As for GGGAAACUCUCAGAUGAAGTT against Sh2d7, the z-score is -1.9. Then GGCCUUUAUUCAGAUGUCATT against Zscan12, with -2.79 (active); and GGGAGAAAAUUGGCUUAGATT against Dclre1b, with 0.424. Then GGGUUCAAAACUAUGGAUATT against Stk26, with 0.575; and GGAUCUCAUACAGAAUCCGTT against Haus4, with 0.216; and GGAGCCAGAACCUGAAAUUTT against Ankrd1, with 2.86 (active).

Turning to GGUAUUGAAAUGGAAAAGGTT against D6Wsu163e, the z-score is -1.2. Then GAUACAGACCUUGCUCUUCTT against Olfr714, with -0.421. GCAGCUCAAUUAGAGUCCATT against Gart: the z-score is -0.11. Consider GCCAGGAAACGACAAUAAATT against Slc5a11, for which the z-score was 0.731. Then GGAAAUAAAGUCCAUAGAATT against B3gnt3, with 0.00261; and CCCUCAGAUCUUUCAGUCUTT against Btbd16, with -1.01; and GGGUUUCUGUUAAUCCACATT against H3c8, with -1.38. For CCCUCAGGACACGUUUUAGTT against Wdsub1 the value was -2.14 (active). For the sequence GCAAAGGUUCUAGUUGAUATT against Cct2, the z-score was -0.585. As for GCAGAUAGCCCACGUCAUUTT against Nfkb2, the z-score is 0.881. Then CCAGUCUUGCCCUUUAGUGTT against Foxi2, with -1.88. Consider GCCUAUCUACGACCUCAUCTT against Kel, for which the z-score was -0.768. For GCUUCCCGCUAUGAGUUCATT against Shisa7, the z-score was 2.24 (active). For the sequence “CCACUAUGUUCUGUGGCAATT against Olfr736”, the z-score was -2.33 (active).

As for GGACCUGGUAUCUCUAUAUTT against Rasgrp4, the z-score is -0.807.

As to GGAAUAUUCUCUCAUCACATT against Mmachc, the z-score was -2.07 (active). Consider GGCUGGUGUAAAAGACACGTT against Nat14, for which the z-score is 0.142. Then GGCUCAGUCCCAUCAGCAUTT against Gdf7, with 0.524; and CCAUCCGUAACAUCGACUGTT against Mboat7, with -0.293. Then UCUGCUCAACAUCGUCAAUTT against Sstr3, with 0.719; and GGUGUGUUAAGGUUUUUAATT against Marchf1, with 3.68 (active). For CCAAUCGAUACAUCAUUUUTT against Gmcl1 the value was 1.1; for GGCGCAACGAAUAAAAAUATT against D630023F18Rik, -0.581.

In the case of GGCUGCUGACAUUUUCAUCTT against Lrrc28, the z-score was 1.53. Then GCCACGACACGAUGACAUATT against Plcxd1, with 0.918. On to GGUAUCUUGAGAAGCCAAUTT against Stat3, for which the z-score is -0.536. Then GGCAGUUUUGCAUGUGUGATT against Zfp654, with -2.23 (active). Then GCUCAUCGAGCCUGUACACTT against Med26, with -0.296; and GGAAGAGAGAGACAAGGAUTT against Dap, with 1.38; and GGACCUAAACAACGUGUUGTT against Klf2, with 2.74 (active). For “CCAUUUAUGGGUUUUCUCUTT against Taar7b” the value was 0.12; for “GGAUGAACAACUCUAGGCCTT against Mafk”, -0.736. Consider GGCCAAGGAUCCAUCUGUATT against Magee1, for which the z-score is 0.11. For CGAGUGCUUCUCUUGACAUTT against Mrpl22 the value was -0.43. For CCGAUUUAACUGAAUUUGCTT against Acaa2 the value was 0.342; for CCCAGUAAUAUGAAAAGAGTT against Gucy2f, -0.408.

Consider GCCCUUUCGCCUAUGGUUUTT against Tedc1, for which the z-score was 0.931. Then CCUACAGAUAGGUAUGUAGTT against Exo1, with -2.07 (active); and CGCAUCAUAUUCUGAUUCCTT against Rmnd5b, with 0.138. For GCCAAUAAAGUCGGUGAAATT against H2aj the value was -0.244; for GGACCCAGAGAAGAUCAAATT against Etfrf1, 0.514; for GGAAAAUCAUGGGAGCCUUTT against Lpo, -0.435. For GGAUACCUAGUUCUUAGUUTT against Mageb18 the value was 0.151. Regarding GGAAGAGCAGGAGGAAACATT against Mea1, the z-score is -2.01 (active).

As to GCAGCGAGGUUAUCAGUAATT against Sox8, the z-score is -0.554.

The record behind these values is PubChem BioAssay AID1508600 (Functional Genomics Laboratory (NCATS/FGL), 2020).
